From paper PMC7862700, “An all-to-all approach to the identification of sequence-specific readers for epigenetic DNA modifications on cytosine” come the findings set out here.

Holding throughout (assay): DAPPL (digital affinity profiling via proximity ligation, sequencing); 10 mM Tris-HCl pH 7.5, 50 mM NaCl, 1 mM DTT, 4% glycerol, room temperature, 30 min; GST-TFs on glutathione beads, 16-mer random dsDNA library, 0.1% formaldehyde crosslink after washing; high values mean tight binding
The target of one experiment is T1, FLI1 (Homo sapiens, UniProt Q01543 1-452).
T1 sequence: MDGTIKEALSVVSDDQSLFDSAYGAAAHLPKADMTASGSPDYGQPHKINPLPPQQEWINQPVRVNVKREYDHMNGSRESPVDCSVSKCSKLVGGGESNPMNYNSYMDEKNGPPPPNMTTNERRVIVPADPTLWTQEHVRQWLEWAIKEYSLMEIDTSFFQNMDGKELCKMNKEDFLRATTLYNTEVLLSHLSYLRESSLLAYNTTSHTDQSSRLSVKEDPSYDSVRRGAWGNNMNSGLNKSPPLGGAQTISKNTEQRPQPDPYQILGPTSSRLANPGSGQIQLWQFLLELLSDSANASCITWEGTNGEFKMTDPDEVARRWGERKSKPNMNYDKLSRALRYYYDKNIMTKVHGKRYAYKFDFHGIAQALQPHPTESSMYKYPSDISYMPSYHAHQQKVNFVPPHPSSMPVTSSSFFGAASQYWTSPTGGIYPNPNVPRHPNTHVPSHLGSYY
The note with it: protein: recombinant; tags: N-terminal GST; dsDNA, one strand shown. The method in brief: (§1)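 Binding signal is each hexamer's read frequency for a factor divided by its frequency in the tag-only sample. The factors were GST-fused human transcription factors from yeast, captured on glutathione beads, DNA-barcoded and pooled with that sample. Pools were incubated with 200 nmole of a random double-stranded 16-mer DNA library in Tris/NaCl/DTT/glycerol buffer at room temperature for 30 min, then washed, crosslinked with 0.1% formaldehyde, proximity-ligated with BsaI/T4 ligase (1 h, 37 °C), PCR-amplified and sequenced on an Illumina NextSeq500.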

The target of the next experiment is T2, ELK1 (Homo sapiens, UniProt P19419 1-428).
T2 sequence: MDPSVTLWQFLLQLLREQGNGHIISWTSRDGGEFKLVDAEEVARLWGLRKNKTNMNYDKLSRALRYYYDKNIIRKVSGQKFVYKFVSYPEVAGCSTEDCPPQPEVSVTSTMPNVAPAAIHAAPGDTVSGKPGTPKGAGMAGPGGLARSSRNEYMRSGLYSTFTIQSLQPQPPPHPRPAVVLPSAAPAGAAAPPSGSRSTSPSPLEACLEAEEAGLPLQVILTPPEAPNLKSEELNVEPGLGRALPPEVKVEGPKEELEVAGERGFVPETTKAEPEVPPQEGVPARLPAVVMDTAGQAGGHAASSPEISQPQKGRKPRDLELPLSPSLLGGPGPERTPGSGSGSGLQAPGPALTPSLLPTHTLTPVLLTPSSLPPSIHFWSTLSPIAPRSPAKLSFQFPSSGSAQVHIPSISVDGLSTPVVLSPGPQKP
To be noted: protein: recombinant; tags: N-terminal GST; dsDNA, one strand shown. Put shortly:
as §1

The next experiment concerns the target T3, GABPA (Homo sapiens, UniProt Q06546 1-454).
T3 sequence: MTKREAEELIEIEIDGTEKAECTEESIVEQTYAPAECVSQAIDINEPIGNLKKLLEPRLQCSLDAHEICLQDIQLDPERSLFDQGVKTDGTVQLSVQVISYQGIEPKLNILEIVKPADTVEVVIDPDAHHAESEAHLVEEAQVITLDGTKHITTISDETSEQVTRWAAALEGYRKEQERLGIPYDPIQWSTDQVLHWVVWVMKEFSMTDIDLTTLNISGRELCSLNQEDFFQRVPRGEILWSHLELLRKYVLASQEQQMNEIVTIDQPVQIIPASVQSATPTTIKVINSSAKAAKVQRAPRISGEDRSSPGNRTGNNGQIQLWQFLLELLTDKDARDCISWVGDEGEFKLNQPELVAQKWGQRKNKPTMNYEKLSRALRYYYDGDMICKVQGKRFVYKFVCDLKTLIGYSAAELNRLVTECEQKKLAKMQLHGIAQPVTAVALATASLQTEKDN
The note with it: protein: recombinant; tags: N-terminal GST; dsDNA, one strand shown. Put shortly: as §1

The next experiment has as its target T4, ERG (Homo sapiens, UniProt P11308 1-479).
T4 sequence: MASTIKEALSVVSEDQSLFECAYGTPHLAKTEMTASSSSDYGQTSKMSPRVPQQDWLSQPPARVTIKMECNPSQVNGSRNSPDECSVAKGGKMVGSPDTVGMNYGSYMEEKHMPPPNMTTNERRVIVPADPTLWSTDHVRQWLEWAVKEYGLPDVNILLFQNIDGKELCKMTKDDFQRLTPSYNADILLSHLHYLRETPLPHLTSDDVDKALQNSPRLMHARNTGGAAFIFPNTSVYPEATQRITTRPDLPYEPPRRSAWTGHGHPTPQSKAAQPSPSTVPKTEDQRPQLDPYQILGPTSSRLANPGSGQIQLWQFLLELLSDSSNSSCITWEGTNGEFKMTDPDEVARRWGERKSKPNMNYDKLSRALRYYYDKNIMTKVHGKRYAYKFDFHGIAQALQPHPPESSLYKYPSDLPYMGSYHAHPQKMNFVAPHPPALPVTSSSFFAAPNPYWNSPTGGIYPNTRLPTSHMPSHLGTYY
The note with it: protein: recombinant; tags: N-terminal GST; dsDNA, one strand shown. Put shortly: as §1

The target in the next experiment is ELF1 (Homo sapiens, UniProt P32519 1-619). To be noted: protein: recombinant; tags: N-terminal GST; dsDNA, one strand shown. The method in brief: as §1
The next experiment deals with T5, EHF (Homo sapiens, UniProt Q9NZC4 1-300).
T5 sequence: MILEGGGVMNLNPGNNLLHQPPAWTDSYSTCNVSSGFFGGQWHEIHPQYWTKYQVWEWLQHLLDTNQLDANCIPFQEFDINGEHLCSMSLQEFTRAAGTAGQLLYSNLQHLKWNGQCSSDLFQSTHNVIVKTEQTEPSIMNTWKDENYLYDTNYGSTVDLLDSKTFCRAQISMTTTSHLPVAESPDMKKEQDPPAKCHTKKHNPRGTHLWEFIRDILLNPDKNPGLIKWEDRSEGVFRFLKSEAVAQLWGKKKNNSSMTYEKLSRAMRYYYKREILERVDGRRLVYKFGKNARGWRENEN
To be noted: protein: recombinant; tags: N-terminal GST; dsDNA, one strand shown. The method in brief: as §1

The target in another experiment is SPI1 (Homo sapiens, UniProt P17947 1-270). To be noted: protein: recombinant; tags: N-terminal GST; dsDNA, one strand shown. Put shortly: as §1
Another experiment has as its target SPIB (Homo sapiens, UniProt Q01892 1-262). To be noted: protein: recombinant; tags: N-terminal GST; dsDNA, one strand shown. Put shortly: as §1
The target in another experiment is T6, ELK3 (Homo sapiens, UniProt P41970 1-407).
T6 sequence: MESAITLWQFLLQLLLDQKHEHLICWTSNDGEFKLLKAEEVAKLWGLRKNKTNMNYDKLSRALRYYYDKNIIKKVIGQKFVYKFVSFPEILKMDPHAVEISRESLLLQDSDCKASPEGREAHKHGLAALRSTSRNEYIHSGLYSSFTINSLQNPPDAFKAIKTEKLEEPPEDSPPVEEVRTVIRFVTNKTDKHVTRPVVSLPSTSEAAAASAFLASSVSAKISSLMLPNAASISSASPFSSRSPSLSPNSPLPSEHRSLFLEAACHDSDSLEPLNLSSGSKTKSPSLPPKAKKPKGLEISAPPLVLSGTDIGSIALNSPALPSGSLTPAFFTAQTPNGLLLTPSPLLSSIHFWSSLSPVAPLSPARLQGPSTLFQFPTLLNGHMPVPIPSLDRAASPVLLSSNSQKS
To be noted: protein: recombinant; tags: N-terminal GST; dsDNA, one strand shown. Put shortly: as §1

In a further experiment the target is T7, FEV (Homo sapiens, UniProt Q99581 1-238).
T7 sequence: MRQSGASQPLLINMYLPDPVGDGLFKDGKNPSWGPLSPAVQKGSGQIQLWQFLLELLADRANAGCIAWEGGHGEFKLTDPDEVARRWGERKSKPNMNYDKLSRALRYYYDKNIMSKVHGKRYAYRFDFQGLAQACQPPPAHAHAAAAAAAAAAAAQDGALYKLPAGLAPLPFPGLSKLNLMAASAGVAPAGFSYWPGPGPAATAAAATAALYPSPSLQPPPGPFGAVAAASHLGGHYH
To be noted: protein: recombinant; tags: N-terminal GST; dsDNA, one strand shown. The method in brief:
as §1

The target in the next experiment is ETV5 (Homo sapiens, UniProt P41161 1-510). To be noted: protein: recombinant; tags: N-terminal GST; dsDNA, one strand shown. The method in brief: as §1
Another experiment deals with HSF1 (Homo sapiens, UniProt Q00613 1-529). To be noted: protein: recombinant; tags: N-terminal GST; chain copies: 3; dsDNA, one strand shown. Put shortly: as §1
For the next experiment, the target named is T8, SPIC (Homo sapiens, UniProt Q8N5J4 1-248).
T8 sequence: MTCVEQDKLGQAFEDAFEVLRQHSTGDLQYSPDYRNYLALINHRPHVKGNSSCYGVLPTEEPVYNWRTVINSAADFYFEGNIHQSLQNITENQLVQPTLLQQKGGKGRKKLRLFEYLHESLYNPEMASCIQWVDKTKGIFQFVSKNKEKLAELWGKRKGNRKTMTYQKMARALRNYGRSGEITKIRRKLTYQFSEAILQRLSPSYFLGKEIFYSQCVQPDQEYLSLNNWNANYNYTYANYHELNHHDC
The note with it: protein: recombinant; tags: N-terminal GST; dsDNA, one strand shown. Put shortly: as §1

The target in a further experiment is ELF4 (Homo sapiens, UniProt Q99607 1-663). To be noted: protein: recombinant; tags: N-terminal GST; dsDNA, one strand shown. Put shortly: as §1
A further experiment deals with T9, ELK4 (Homo sapiens, UniProt P28324-2 1-405).
T9 sequence: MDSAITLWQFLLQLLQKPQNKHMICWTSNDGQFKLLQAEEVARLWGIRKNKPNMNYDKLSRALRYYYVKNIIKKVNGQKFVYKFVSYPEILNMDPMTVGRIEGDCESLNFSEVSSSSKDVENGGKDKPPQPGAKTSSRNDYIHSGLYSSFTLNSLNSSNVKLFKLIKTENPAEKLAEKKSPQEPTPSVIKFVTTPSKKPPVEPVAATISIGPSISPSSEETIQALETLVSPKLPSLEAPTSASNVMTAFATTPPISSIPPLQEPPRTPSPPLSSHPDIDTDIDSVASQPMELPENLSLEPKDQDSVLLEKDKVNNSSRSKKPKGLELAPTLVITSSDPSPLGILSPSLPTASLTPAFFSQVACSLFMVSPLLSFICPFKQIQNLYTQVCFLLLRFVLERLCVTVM
To be noted: protein: recombinant; tags: N-terminal GST; dsDNA, one strand shown. The method in brief:
as §1

Another experiment addresses T10, ETV2 (Homo sapiens, UniProt O00321 1-342).
T10 sequence: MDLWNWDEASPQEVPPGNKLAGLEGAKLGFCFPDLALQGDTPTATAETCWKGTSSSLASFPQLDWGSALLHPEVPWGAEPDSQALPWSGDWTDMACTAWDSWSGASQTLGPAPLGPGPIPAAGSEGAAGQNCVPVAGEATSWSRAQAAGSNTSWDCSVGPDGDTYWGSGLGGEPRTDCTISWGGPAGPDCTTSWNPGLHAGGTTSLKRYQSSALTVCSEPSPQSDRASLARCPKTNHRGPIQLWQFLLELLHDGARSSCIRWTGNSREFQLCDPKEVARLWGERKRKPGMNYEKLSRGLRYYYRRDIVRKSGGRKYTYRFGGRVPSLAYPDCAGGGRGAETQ
To be noted: protein: recombinant; tags: N-terminal GST; dsDNA, one strand shown. Put shortly:
as §1

A further experiment concerns the target T11, ELF3 (Homo sapiens, UniProt P78545 1-371).
T11 sequence: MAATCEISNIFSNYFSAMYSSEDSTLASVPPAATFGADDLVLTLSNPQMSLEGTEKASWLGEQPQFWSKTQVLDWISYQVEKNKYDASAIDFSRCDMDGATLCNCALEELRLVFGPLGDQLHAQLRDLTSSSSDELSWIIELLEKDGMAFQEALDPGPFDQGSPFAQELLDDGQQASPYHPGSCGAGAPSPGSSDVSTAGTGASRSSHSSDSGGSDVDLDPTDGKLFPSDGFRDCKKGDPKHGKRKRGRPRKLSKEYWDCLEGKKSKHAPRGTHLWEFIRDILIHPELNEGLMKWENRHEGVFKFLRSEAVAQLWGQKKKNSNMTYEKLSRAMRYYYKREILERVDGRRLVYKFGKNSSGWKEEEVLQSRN
The note with it: protein: recombinant; tags: N-terminal GST; dsDNA, one strand shown. Put shortly: as §1

Another experiment addresses CRX (Homo sapiens, UniProt O43186 1-299). The note with it: protein: recombinant; tags: N-terminal GST; dsDNA, one strand shown. Put shortly:
as §1

Another experiment deals with ETV1 (Homo sapiens, UniProt P50549 1-477). The note with it: protein: recombinant; tags: N-terminal GST; dsDNA, one strand shown. Put shortly:
as §1

Sequence of ETV5 (P41161 whole entry): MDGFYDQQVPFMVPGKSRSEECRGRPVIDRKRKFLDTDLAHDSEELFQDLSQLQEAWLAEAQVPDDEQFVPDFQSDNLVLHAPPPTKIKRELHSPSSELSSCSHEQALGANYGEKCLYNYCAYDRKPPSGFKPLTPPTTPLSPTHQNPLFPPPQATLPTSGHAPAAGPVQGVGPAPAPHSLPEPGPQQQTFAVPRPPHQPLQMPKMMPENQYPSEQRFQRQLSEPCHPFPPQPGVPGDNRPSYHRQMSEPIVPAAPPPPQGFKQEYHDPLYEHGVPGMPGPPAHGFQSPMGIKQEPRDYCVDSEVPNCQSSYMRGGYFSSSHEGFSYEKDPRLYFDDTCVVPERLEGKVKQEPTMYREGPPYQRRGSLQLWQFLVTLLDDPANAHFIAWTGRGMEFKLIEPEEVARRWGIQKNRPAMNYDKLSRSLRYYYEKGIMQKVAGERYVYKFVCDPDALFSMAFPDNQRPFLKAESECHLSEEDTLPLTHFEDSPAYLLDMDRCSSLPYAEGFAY
Sequence of ELF1 (P32519 whole entry): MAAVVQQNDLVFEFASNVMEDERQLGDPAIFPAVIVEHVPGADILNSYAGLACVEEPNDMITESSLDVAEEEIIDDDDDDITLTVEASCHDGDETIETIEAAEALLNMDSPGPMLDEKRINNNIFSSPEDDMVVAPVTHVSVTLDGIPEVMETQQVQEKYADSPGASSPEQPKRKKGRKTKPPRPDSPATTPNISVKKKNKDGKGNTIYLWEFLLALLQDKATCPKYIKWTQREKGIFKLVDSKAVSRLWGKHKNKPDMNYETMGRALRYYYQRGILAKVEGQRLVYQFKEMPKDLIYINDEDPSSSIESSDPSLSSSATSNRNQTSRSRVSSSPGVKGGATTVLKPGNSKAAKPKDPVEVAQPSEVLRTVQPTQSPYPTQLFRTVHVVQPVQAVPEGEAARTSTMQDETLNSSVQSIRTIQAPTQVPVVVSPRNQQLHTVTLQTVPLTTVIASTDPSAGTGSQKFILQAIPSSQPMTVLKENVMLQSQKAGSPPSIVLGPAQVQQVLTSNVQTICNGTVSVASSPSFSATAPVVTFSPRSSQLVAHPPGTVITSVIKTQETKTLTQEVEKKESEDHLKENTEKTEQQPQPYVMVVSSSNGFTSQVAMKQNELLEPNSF
Sequence of HSF1 (Q00613 whole entry): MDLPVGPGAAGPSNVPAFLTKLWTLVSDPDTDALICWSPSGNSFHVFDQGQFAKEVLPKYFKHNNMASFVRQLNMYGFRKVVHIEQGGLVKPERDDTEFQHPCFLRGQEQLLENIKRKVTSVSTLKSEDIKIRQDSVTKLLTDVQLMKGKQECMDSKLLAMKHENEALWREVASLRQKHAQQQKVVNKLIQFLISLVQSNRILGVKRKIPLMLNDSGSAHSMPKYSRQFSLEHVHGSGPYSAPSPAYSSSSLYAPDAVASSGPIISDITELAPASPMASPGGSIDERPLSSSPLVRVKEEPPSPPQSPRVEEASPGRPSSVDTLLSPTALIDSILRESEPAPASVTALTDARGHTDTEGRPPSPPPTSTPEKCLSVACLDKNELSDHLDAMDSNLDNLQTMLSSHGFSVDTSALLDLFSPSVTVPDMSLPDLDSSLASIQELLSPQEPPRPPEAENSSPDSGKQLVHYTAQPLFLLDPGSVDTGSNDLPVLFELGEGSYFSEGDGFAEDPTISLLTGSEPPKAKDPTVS
Sequence of ELF4 (Q99607 whole entry): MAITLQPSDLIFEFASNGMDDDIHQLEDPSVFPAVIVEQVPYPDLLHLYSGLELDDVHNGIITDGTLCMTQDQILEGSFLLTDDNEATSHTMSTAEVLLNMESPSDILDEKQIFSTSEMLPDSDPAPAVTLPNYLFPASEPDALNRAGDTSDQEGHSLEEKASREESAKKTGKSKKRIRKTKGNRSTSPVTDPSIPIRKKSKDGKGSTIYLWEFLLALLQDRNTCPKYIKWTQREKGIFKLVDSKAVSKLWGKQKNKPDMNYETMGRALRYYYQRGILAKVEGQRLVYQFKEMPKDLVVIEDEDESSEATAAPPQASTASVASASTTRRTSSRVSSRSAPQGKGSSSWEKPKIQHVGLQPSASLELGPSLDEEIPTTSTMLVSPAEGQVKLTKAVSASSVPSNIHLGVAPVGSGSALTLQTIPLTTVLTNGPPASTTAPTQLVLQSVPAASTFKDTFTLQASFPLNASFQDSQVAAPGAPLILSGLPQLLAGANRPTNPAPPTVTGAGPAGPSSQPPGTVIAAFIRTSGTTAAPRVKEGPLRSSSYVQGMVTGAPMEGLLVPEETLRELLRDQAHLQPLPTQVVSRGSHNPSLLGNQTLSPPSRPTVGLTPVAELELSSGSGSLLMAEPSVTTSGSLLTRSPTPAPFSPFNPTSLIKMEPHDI
Sequence of CRX (O43186 whole entry): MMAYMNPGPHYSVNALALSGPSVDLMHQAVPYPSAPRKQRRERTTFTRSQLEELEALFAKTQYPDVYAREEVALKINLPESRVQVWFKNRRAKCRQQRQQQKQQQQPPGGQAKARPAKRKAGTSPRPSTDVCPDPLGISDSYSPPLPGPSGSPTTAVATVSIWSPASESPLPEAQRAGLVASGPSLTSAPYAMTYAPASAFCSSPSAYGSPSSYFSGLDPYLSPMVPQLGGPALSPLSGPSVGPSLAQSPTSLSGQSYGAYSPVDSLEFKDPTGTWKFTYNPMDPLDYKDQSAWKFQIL
Sequence of SPIB (Q01892 whole entry): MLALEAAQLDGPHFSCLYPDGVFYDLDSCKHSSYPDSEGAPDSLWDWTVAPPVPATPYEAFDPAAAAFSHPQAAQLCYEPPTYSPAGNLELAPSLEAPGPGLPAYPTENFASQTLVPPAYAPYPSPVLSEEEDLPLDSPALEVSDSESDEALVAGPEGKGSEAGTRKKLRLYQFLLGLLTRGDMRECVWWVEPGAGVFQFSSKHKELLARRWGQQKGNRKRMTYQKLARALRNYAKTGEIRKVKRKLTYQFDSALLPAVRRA
Sequence of ETV1 (P50549 whole entry): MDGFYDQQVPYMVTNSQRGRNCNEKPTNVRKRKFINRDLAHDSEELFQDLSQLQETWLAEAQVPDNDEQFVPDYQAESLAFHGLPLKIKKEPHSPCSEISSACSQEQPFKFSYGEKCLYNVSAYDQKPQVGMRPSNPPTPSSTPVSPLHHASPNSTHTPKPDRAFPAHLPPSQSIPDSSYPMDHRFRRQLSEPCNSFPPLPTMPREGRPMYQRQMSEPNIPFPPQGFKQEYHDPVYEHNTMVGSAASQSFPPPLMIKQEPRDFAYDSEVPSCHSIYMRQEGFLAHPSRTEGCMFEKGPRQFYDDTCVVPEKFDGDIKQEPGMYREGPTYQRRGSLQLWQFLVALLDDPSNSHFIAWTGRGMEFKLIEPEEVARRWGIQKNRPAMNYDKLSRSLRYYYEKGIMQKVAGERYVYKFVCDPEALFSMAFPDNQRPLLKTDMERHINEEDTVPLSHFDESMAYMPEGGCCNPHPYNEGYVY

For TACGCC, the binding signal with FLI1 is 1.39 fold enrichment (6-mer frequency, TF over GST control); in the experiment with ELK1, 1.22 fold enrichment (6-mer frequency, TF over GST control); with GABPA it was 1.3 fold enrichment (6-mer frequency, TF over GST control); with ERG, 1.16 fold enrichment (6-mer frequency, TF over GST control); in the experiment with ELF1, 1.28 fold enrichment (6-mer frequency, TF over GST control); with EHF it was 1.18 fold enrichment (6-mer frequency, TF over GST control). Besides, the binding signal with SPI1 is 1.18 fold enrichment (6-mer frequency, TF over GST control); with SPIB, 1.18 fold enrichment (6-mer frequency, TF over GST control); with ELK3, 1.23 fold enrichment (6-mer frequency, TF over GST control); with FEV, 1.25 fold enrichment (6-mer frequency, TF over GST control); with ETV5, 1.26 fold enrichment (6-mer frequency, TF over GST control); with HSF1 it was 1.17 fold enrichment (6-mer frequency, TF over GST control). The binding signal is 1.32 fold enrichment (6-mer frequency, TF over GST control) with SPIC; 1.29 fold enrichment (6-mer frequency, TF over GST control) in the experiment with ELF4; 1.24 fold enrichment (6-mer frequency, TF over GST control) in the experiment with ELK4; 1.02 fold enrichment (6-mer frequency, TF over GST control) with ETV2; 1.14 fold enrichment (6-mer frequency, TF over GST control) with ELF3; 1.2 fold enrichment (6-mer frequency, TF over GST control) with CRX. Further, the binding signal with ETV1 was 1.22 fold enrichment (6-mer frequency, TF over GST control).
